A short description of assay [1]: NCI Yeast Anticancer Drug Screen. Data for the rad50 strain (AID 155).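 Also: 0% = growth of vehicle-only cultures of the same strain.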 To be noted: S. cerevisiae rad50 strain growth inhibition, hits give high values. In a few lines:
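Compounds were tested on a yeast strain with an engineered DNA damage repair alteration; the reported value is growth inhibition normalised to vehicle treatment.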

Assay [2] is described as follows: NCI Yeast Anticancer Drug Screen. Data for the mec2-1 strain (AID 157). To be noted: S. cerevisiae mec2-1 strain, hits give high values. A digest of the protocol:
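Each compound was tested on mec2-1 yeast, a strain altered in DNA damage repair or cell cycle control. Growth inhibition is reported relative to vehicle.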

A short description of assay [3]: NCI Yeast Anticancer Drug Screen. Data for the sgs1 mgt1 strain (AID 161).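 Also: 0% = growth of cultures given vehicle only.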 To be noted: S. cerevisiae sgs1 mgt1 strain, hits give high values. In a few lines: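 Read-out: growth inhibition vs vehicle controls. Cells: mutant yeast strain deficient in DNA damage repair.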
Assay [4] in a line: NCI Yeast Anticancer Drug Screen. Data for the cln2 rad14 strain (AID 165).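 Also: 0% = growth equal to vehicle treated cultures.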 Particulars: S. cerevisiae cln2 rad14 strain, hits give high values. In a few lines: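 Test compounds were added to cln2 rad14 yeast cultures; inhibition of growth was then determined by comparison with vehicle treatment.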
Assay [5] can be described thus: NCI Yeast Anticancer Drug Screen. Data for the bub3 strain (AID 167). To be noted: S. cerevisiae bub3 mutant strain, hits give high values. In a few lines: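 Growth of a checkpoint-deficient yeast mutant is measured after compound exposure. Values represent inhibition relative to vehicle.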
A short description of assay [6]: NCI Yeast Anticancer Drug Screen. Data for the mlh1 rad18 strain (AID 175). Particulars: S. cerevisiae mlh1 rad18 strain growth inhibition, hits give high values. In a few lines:
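Inhibition values reflect reduced growth of mutant yeast versus vehicle-treated controls following compound exposure; the mutations affect DNA damage repair.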

Setting [7] is: at 5.0 µM (retest, dose inferred, filed as 0.5).
[8] abbreviates: at 50.0 µM (retest, dose inferred, filed as 5.0).

This note sets out measurements from PubChem BioAssay (NCI).

The structures appear in SMILES notation. About 79,000 compounds went through this panel and 15% of them were active in at least one assay; those are over-represented in the sample as a whole. Unmarked numbers belong to inactive results. Activity calls are given as the source filed them. Rule as the data show it: active = growth inhibition above about 70%; inactive = the rest.

Regarding `COC(=O)[C@]1(C)CCCC2(C)C3=C(CCC21)CC1(CC3)SCCS1` (stereo not given in full), the growth inhibition in assay [1] (setting [7]) is 12%; in assay [1] (setting [8]) it was 92% (active); in assay [1] (at 50.0 µM), 85.4% (active); in assay [2] (setting [7]), 41%; in assay [2] (setting [8]) it was 94% (active); in assay [2] (at 50.0 µM), 91.3% (active). Besides, the growth inhibition in assay [3] (setting [7]) is 29%; in assay [3] (setting [8]), 93% (active); in assay [3] (at 50.0 µM) it was 87.6% (active); in assay [4] (setting [7]), 46%; in assay [4] (setting [8]) it was 96% (active); in assay [4] (at 50.0 µM), 86.4% (active). Further, the growth inhibition is 56% in assay [5] (setting [7]); 95% (active) in assay [5] (setting [8]); 86.5% (active) in assay [5] (at 50.0 µM); 18% in assay [6] (setting [7]); 95% (active) in assay [6] (setting [8]); 85.7% (active) in assay [6] (at 50.0 µM).

For `Cc1cc(NCCCCCCNc2cc(C)nc3cc(N(C)C)ccc23)c2ccc(N(C)C)cc2n1`, the growth inhibition in assay [1] (setting [7]) is 11%; in assay [1] (setting [8]) it was 90% (active); in assay [1] (at 50.0 µM), 68.5%; in assay [2] (setting [7]), 0%; in assay [2] (setting [8]) it was 96% (active); in assay [2] (at 50.0 µM), 85.2% (active). Moreover, the growth inhibition in assay [3] (setting [7]) was 9%; in assay [3] (setting [8]), 95% (active); in assay [3] (at 50.0 µM), 26.7%; in assay [4] (setting [7]), 8%; in assay [4] (setting [8]), 79% (active); in assay [4] (at 50.0 µM) it was 13%. Further, the growth inhibition is -7% in assay [5] (setting [7]); 96% (active) in assay [5] (setting [8]); 1.15% in assay [5] (at 50.0 µM); 7% in assay [6] (setting [7]); 92% (active) in assay [6] (setting [8]); 7.45% in assay [6] (at 50.0 µM).

With `CC(=O)c1ccc2sc3ccccc3c2c1`, the growth inhibition was -92% in assay [1] (setting [7]); 96% (active) in assay [1] (setting [8]); 96% (active) in assay [1] (at 50.0 µM); -45% in assay [2] (setting [7]); 72% (active) in assay [2] (setting [8]); 57.6% in assay [2] (at 50.0 µM). The growth inhibition was -59% in assay [3] (setting [7]); 88% (active) in assay [3] (setting [8]); 70.2% (active) in assay [3] (at 50.0 µM); -52% in assay [4] (setting [7]); 86% (active) in assay [4] (setting [8]); 33.4% in assay [4] (at 50.0 µM). For the same compound, the growth inhibition in assay [5] (setting [7]) is -51%; in assay [5] (setting [8]), 85% (active); in assay [5] (at 50.0 µM) it was 88% (active); in assay [6] (setting [7]), -120%; in assay [6] (setting [8]), 92% (active); in assay [6] (at 50.0 µM) it was 88.3% (active).

As for `CCC(CC)(c1ccc(C)cc1)c1ccc(C)cc1`, the growth inhibition was -12% in assay [1] (setting [7]); 99% (active) in assay [1] (setting [8]); 99.5% (active) in assay [1] (at 50.0 µM); -10% in assay [2] (setting [7]); 99% (active) in assay [2] (setting [8]); 99.2% (active) in assay [2] (at 50.0 µM). Further, the growth inhibition in assay [3] (setting [7]) was -6%; in assay [3] (setting [8]), 99% (active); in assay [3] (at 50.0 µM), 98.8% (active); in assay [4] (setting [7]), -80%; in assay [4] (setting [8]) it was 99% (active); in assay [4] (at 50.0 µM) it was 77.2% (active). In addition, the growth inhibition was 22% in assay [5] (setting [7]); -55% in assay [5] (setting [8]); 92.3% (active) in assay [5] (at 50.0 µM); 7% in assay [6] (setting [7]); 99% (active) in assay [6] (setting [8]); 99.6% (active) in assay [6] (at 50.0 µM).

For `NCc1cccc(O)c1O`, the growth inhibition in assay [1] (setting [7]) is 27%; in assay [1] (setting [8]) it was 61%; in assay [1] (at 50.0 µM) it was 73.7% (active); in assay [2] (setting [7]), 22%; in assay [2] (setting [8]), 41%; in assay [2] (at 50.0 µM) it was 81.1% (active). Besides, the growth inhibition in assay [3] (setting [7]) was 14%; in assay [3] (setting [8]) it was 51%; in assay [3] (at 50.0 µM), 41.5%; in assay [4] (setting [7]), 15%; in assay [4] (setting [8]) it was 46%; in assay [4] (at 50.0 µM) it was 24.7%. The growth inhibition in assay [5] (setting [7]) was 20%; in assay [5] (setting [8]), 72% (active); in assay [5] (at 50.0 µM) it was 53.6%; in assay [6] (setting [7]), 28%; in assay [6] (setting [8]), 44%; in assay [6] (at 50.0 µM), 24.9%.

With `CCN(CC)c1cccc(OC(=O)Nc2cccc(C(F)(F)F)c2)c1`, the growth inhibition was 50% in assay [1] (setting [7]); 73% (active) in assay [1] (setting [8]); 84% (active) in assay [1] (at 50.0 µM); 37% in assay [2] (setting [7]); 73% (active) in assay [2] (setting [8]); 81.2% (active) in assay [2] (at 50.0 µM). The growth inhibition in assay [3] (setting [7]) is 42%; in assay [3] (setting [8]) it was 80% (active); in assay [3] (at 50.0 µM), 83.8% (active); in assay [4] (setting [7]) it was 28%; in assay [4] (setting [8]), 64%; in assay [4] (at 50.0 µM), 82.9% (active). Further, the growth inhibition in assay [5] (setting [7]) was 42%; in assay [5] (setting [8]) it was 79% (active); in assay [5] (at 50.0 µM) it was 87.6% (active); in assay [6] (setting [7]), 44%; in assay [6] (setting [8]), 88% (active); in assay [6] (at 50.0 µM) it was 83.4% (active).

Consider `O=[N+]([O-])c1ccc(-c2nc3c(o2)CCC3)cc1`, for which the growth inhibition was -85% in assay [1] (setting [7]); -83% in assay [1] (setting [8]); 9.15% in assay [1] (at 50.0 µM); -15% in assay [2] (setting [7]); -15% in assay [2] (setting [8]); -2.9% in assay [2] (at 50.0 µM). Also, the growth inhibition is -22% in assay [3] (setting [7]); -22% in assay [3] (setting [8]); 6.4% in assay [3] (at 50.0 µM); -57% in assay [4] (setting [7]); -62% in assay [4] (setting [8]); 25.1% in assay [4] (at 50.0 µM). Also, the growth inhibition in assay [5] (setting [7]) was -72%; in assay [5] (setting [8]) it was -82%; in assay [5] (at 50.0 µM) it was -4.6%; in assay [6] (setting [7]), -92%; in assay [6] (setting [8]) it was -61%; in assay [6] (at 50.0 µM), 3.25%.

On to `OC1c2cc(Cl)cc(Cl)c2OC2(N3CCCC3)CCCCC12` (stereo not given), for which the growth inhibition in assay [1] (setting [7]) was 62%; in assay [1] (setting [8]), 94% (active); in assay [1] (at 50.0 µM), 81.5% (active); in assay [2] (setting [7]), 37%; in assay [2] (setting [8]) it was 87% (active); in assay [2] (at 50.0 µM) it was 46.1%. Moreover, the growth inhibition in assay [3] (setting [7]) is 44%; in assay [3] (setting [8]), 87% (active); in assay [3] (at 50.0 µM), 82% (active); in assay [4] (setting [7]), 34%; in assay [4] (setting [8]), 47%; in assay [4] (at 50.0 µM) it was 19.1%. For the same compound, the growth inhibition in assay [5] (setting [7]) was 51%; in assay [5] (setting [8]), 96% (active); in assay [5] (at 50.0 µM), 73.3% (active); in assay [6] (setting [7]), 61%; in assay [6] (setting [8]), 96% (active); in assay [6] (at 50.0 µM) it was 73.6% (active).

For the compound `CC1CCC(C)(C)c2cc([N+](=O)[O-])cc([N+](=O)[O-])c21` (stereo not given), the growth inhibition in assay [1] (setting [7]) is -1%; in assay [1] (setting [8]) it was 99% (active); in assay [1] (at 50.0 µM), -6.5%; in assay [2] (setting [7]) it was 0%; in assay [2] (setting [8]) it was 99% (active); in assay [2] (at 50.0 µM) it was -0.75%. The growth inhibition in assay [3] (setting [7]) was -4%; in assay [3] (setting [8]), 99% (active); in assay [3] (at 50.0 µM), 26.2%; in assay [4] (setting [7]), 1%; in assay [4] (setting [8]), 99% (active); in assay [4] (at 50.0 µM) it was -8.1%. The growth inhibition in assay [5] (setting [7]) was 18%; in assay [5] (setting [8]) it was 99% (active); in assay [5] (at 50.0 µM) it was 80.2% (active); in assay [6] (setting [7]), -1%; in assay [6] (setting [8]), 99% (active); in assay [6] (at 50.0 µM), 17.9%.

Consider `COc1cc(C2c3cc4c(cc3[C@@H](OCCN)[C@H]3COC(=O)C23)OCO4)cc(OC)c1O` (stereo not given in full), for which the growth inhibition in assay [1] (setting [7]) is 47%; in assay [1] (setting [8]), 93% (active); in assay [1] (at 50.0 µM), 52.2%; in assay [2] (setting [7]), 11%; in assay [2] (setting [8]), 55%; in assay [2] (at 50.0 µM), 77.2% (active). For the same compound, the growth inhibition is 29% in assay [3] (setting [7]); 63% in assay [3] (setting [8]); 69.5% in assay [3] (at 50.0 µM); 29% in assay [4] (setting [7]); 28% in assay [4] (setting [8]); 49.6% in assay [4] (at 50.0 µM). For the same compound, the growth inhibition was 24% in assay [5] (setting [7]); 44% in assay [5] (setting [8]); 49.5% in assay [5] (at 50.0 µM); 19% in assay [6] (setting [7]); 68% in assay [6] (setting [8]); 80.7% (active) in assay [6] (at 50.0 µM).
